Compounds with a hit are over-represented: about 12% of the library has one in this group of screens.
JMJD2A Tudor = JMJD2A Tudor domain (human) inhibition. O75164. AlphaScreen JMJD2A-Tudor / H3K4me3 peptide binding. Potency, µM (series often up to 114 µM), for the others: top-dose activity change, negative = inhibition, hits mostly inhibitors. hit rate 4.4% among 390,000. AID 504339; further: potency means the concentration at half of the fitted maximal effect; on the % scale 0 is the no-effect control and ±100 the full control effect; nearly all actives have a fitted effect of over 50% in size
HP1b chromo inh = inhibitors of HP1-beta chromodomain binding to methylated histone tails; hit rate 0.56% among 390,000; AID 540317; Potency, µM (series often up to 114 µM), inactives show top-dose activity change, negative = inhibition, usual class: inhibitors; AlphaScreen HP1-beta / biotin-H3K9me3 peptide binding; further: potency means the concentration at half of the fitted maximal effect; nearly all actives have a fitted effect of over 70% in size
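Compound inhibition of the preformed complex between 50 nM HP1-beta and 50 nM biotinylated H3K9me3 peptide was read by AlphaScreen. Buffer was PBS pH 7.4 with 0.01% Tween-20. Incubations ran 30 min at room temperature, with 10 ug/mL donor/acceptor beads.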
PI5P4Ka inh = blocks human PI5P4K alpha kinase activity; PI5P4Kalpha enzyme, ADP-Glo luminescence, 60 min; active compounds read low; max response, %; hit rate 1.2% among 330,000; active means max response of -50% or lower; inconclusive means between -30% and -50%; inactive means -30% or higher; further: value at the top dose of about 77 µM; on the % scale 0 is the no-effect control and ±100 the full control effect
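Human PI5P4Kalpha with substrate in 0.038 M HEPES pH 7.4, 0.28 mM EGTA, 0.1% CHAPS, 5% DMSO; reaction started with 5 microM ATP (final), 60 min at room temperature. ADP formed read by ADP-Glo luminescence.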
G9a block = blocks human histone lysine methyltransferase G9a | Q96KQ7 | Potency, µM (highest dose often 102 µM), for inactives: top-dose activity, negative = inhibition, hits mostly inhibitors | hit rate 8.8% among 350,000 | AID 504332 | G9a H3K9 monomethylation, AlphaScreen, 2 h; further: potency means the concentration at half of the fitted maximal effect; on the % scale 0 is the no-effect control and ±100 the full control effect; nearly all actives have a fitted effect of over 75% in size
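Readings reflect AlphaScreen signal from monomethyl-H3K9 antibody detection. HMT at 20 nM; substrate b-H3K9 500 nM; cofactor SAM 20 uM; 2 h RT reaction; compounds tested as titrations in qHTS with 15 min preincubation.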
PLK1 PBD inh = blocks phosphopeptide binding to human PLK1 polo-box domain; P53350; Plk1 PBD binding of FITC phosphopeptide, fluorescence polarization; Potency, µM, for the others: max response, negative = inhibition, usual class: inhibitors; hit rate 2.8% among 360,000; further: potency means the concentration at half of the fitted maximal effect; series mostly up to about 57 µM; on the % scale 0 is the no-effect control and ±100 the full control effect; nearly all actives have a fitted effect of over 65% in size
BAZ2B block = blocks human BAZ2B; AlphaScreen BAZ2B-H3K14Ac peptide displacement; Potency, µM (highest dose often 114 µM), without a hit: at the top dose activity change, negative = inhibition, hits mostly inhibitors; hit rate 4.4% among 360,000; AID 504333; further: potency means the concentration at half of the fitted maximal effect; on the % scale 0 is the no-effect control and ±100 the full control effect; nearly all actives have a fitted effect of over 60% in size
Target sequence (Q9UIF8 whole entry, looked up): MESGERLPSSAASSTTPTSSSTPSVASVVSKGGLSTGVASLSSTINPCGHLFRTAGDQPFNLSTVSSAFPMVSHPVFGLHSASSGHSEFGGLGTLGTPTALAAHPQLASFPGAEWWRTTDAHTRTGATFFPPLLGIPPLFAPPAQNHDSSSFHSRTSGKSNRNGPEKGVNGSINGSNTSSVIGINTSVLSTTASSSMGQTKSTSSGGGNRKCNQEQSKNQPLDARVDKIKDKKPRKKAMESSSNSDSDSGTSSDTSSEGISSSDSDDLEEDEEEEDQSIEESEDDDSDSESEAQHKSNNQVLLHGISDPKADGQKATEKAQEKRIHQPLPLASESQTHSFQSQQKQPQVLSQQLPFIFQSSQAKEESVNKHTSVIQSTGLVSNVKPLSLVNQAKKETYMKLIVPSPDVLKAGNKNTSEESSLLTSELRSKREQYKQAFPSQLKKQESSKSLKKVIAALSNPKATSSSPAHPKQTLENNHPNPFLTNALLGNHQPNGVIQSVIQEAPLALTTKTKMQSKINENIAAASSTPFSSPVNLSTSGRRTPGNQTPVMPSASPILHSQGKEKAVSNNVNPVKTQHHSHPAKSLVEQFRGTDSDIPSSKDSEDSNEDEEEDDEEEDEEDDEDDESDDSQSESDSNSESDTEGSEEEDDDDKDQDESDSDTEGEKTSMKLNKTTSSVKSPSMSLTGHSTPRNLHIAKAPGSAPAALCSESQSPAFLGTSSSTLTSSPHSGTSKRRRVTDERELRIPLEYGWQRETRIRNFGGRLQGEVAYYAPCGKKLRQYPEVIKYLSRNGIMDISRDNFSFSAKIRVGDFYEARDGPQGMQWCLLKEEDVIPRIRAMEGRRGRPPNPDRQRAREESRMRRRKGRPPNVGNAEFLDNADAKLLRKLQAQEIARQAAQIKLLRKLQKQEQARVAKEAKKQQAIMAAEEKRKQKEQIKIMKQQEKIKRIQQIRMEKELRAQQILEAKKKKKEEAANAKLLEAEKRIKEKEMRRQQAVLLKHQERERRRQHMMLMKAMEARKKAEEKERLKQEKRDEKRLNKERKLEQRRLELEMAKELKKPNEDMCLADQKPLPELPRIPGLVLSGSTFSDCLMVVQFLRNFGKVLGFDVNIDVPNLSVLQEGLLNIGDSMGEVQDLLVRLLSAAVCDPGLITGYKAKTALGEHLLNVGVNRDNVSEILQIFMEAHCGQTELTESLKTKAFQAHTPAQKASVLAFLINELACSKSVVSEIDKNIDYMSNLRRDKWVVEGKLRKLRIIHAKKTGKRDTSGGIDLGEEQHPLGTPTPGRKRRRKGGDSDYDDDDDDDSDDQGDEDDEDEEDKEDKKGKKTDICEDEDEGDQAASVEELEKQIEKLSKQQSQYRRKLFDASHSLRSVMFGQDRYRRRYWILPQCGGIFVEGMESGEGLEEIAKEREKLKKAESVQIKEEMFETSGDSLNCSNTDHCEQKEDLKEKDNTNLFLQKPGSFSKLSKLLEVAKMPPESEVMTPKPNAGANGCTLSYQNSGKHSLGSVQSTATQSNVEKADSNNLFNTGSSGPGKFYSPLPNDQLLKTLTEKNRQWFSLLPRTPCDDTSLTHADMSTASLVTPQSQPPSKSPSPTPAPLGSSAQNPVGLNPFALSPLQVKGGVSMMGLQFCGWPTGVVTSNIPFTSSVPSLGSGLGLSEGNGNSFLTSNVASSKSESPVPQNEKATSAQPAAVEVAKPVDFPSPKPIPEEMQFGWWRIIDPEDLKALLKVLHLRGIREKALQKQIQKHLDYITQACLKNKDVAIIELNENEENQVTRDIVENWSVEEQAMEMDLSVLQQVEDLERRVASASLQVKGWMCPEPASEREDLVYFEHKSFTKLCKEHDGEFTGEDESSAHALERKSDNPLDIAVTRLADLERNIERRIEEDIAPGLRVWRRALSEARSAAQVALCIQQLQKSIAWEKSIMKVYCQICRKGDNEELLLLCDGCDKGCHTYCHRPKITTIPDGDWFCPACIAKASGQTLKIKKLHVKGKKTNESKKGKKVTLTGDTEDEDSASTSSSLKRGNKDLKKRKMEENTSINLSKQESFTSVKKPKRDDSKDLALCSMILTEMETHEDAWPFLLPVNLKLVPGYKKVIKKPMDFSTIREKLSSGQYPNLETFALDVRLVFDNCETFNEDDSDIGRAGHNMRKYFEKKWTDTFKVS
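Inhibition is scored as reduced AlphaScreen emission. The BAZ2B/b-H3(5-23)K14Ac complex (50 nM each) in PBS pH 7.4, 0.01% Tween-20 meets compound (up to 110 uM) for 30 min at RT before bead addition.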
TbPYK confirm = Trypanosoma brucei pyruvate kinase inhibition, cherry-pick confirmation; shares compounds with PLK1 PBD inh; recombinant TbPYK, Kinase-Glo ATP luminescence; Potency, µM (titrated, usually from 76.9 µM), without a hit: top-dose activity change, negative = inhibition, usual class: inhibitors; hit rate 67% among 890; further: potency means the concentration at half of the fitted maximal effect; on the % scale 0 is the no-effect control and ±100 the full control effect; nearly all actives have a fitted effect of over 70% in size
TbPYK orthogonal = inhibits T. brucei pyruvate kinase in orthogonal ADP-Glo assay; shares compounds with PLK1 PBD inh; recombinant TbPYK, ADP-Glo luminescence, 60 min; Potency, µM (series often up to 76.9 µM), for the others: at the top dose activity change, negative = inhibition, most hits filed as inhibitors; hit rate 62% among 890; AID 720584; further: potency means the concentration at half of the fitted maximal effect; on the % scale 0 is the no-effect control and ±100 the full control effect; nearly all actives have a fitted effect of over 75% in size
* = called active by the depositor; ? = inconclusive; / = no result given; [ ] = another dose, or the depositor's remark. Unless noted, the call rests on the fitted dose curve; in most records, active means well fitted curve in the direction sought with a large enough effect; inconclusive means small, poorly fitted or top-dose-only effect, or another doubt; inactive means no such curve, though single readings can be large; an effect the other way counts as inactive or inconclusive.

SMILES | JMJD2A Tudor | HP1b chromo inh | PI5P4Ka inh | G9a block | PLK1 PBD inh | BAZ2B block | TbPYK confirm | TbPYK orthogonal
COc1cc2ccc(=O)oc2c(O)c1O | 6.3µM* | 0% | -14 | / | -4% | / | 28µM* | 35µM*
COc1ccc(C(c2c(C)n(C)n(-c3ccccc3)c2=O)c2c(C)n(C)n(-c3ccccc3)c2=O)cc1 | -1% | 42% | 3 | 29% | 0% | -5% | / | /
Cc1cc(C2=NNC(=Nc3ccccc3)SC2)c(C)n1C | ? | ? | ? | 8.9µM* | -5% | ? | ? | 14µM*
Cc1ccc(-c2cc3nc(C)cc(C)n3n2)cc1 | 1% | 0% | 2 | 3% | -10% | -3% | / | /
COc1ccc(-c2nn(-c3ccc(F)cc3F)c3c2cnc2ccc(F)cc23)cc1 | 13% | 27% | / | 3%[12.7 µM] | / | 1% | / | /
COc1ccccc1N1CCN(C(c2ccc(Cl)cc2)c2nnnn2C(C)(C)C)CC1 (configuration not stated) | ? | -5% | -5 | 8%[59 µM] | -9% | -38% | / | /
CCOC(=O)CSc1nnc(Cc2ccc(OC)cc2)n1-c1ccccc1 | 45µM* | 34% | / | 7.9µM* | -2% | 8% | 3.2µM* | 5µM*
O=C(NCC1CCCO1)c1ccccc1NS(=O)(=O)c1ccc(F)cc1 (configuration not stated) | -7% | 32% | 0 | ? | 0% | 3% | / | /
O=C1N(Cc2ccccc2)c2ccccc2OC1(F)F | / | / | -1 | / | -3% | / | / | /
O=C1C(=O)N(Cc2cccc([N+](=O)[O-])c2)c2ccccc21 | -16% | -2% | -5 | 12%[59 µM] | -15% | -25% | / | /
Cc1noc(C(=O)NCc2ccccc2)c1Cl | 4% | 69% | 6 | ? | -11% | -5% | / | /
Cc1nonc1C(=O)N/N=C/c1ccc(O)cc1O | -8%[11.4 µM] | 38% | -13 | / | -6% | -4% | 28µM* | -1%
O=C1c2ccccc2C(=O)N1C1CCCCC1 | -1% | 83% | -2 | 8% | -3% | -6% | / | /
CCCCN(CCCC)C(=O)c1sc2nc(N3CCOCC3)c3c(c2c1N)CCCC3 | -26% | 21% | -12 | 45µM* | 30µM* | 7% | 1.6µM* | 3.2µM*
Cc1ccc(C(=O)Oc2ccc(-c3nccc(-c4ccccn4)n3)cc2)cc1 | 16% | 22% | -3 | -4%[59 µM] | 2% | 3% | / | /
O=C1CC(Sc2nnnn2-c2ccccc2)C(=O)N1c1cccc(Cl)c1 (configuration not stated) | -7% | 27% | -8 | 0.89µM* | ? | -1% | 28µM* | 32µM*
CCCCn1c(N)c(N(CCOC)C(=O)c2ccc(N3CCCC3=O)cc2)c(=O)[nH]c1=O | -13% | 29% | -1 | -4%[12.7 µM] | -8% | 10% | / | /
Nc1cc(=O)[nH]c(SCC(=O)N2CCN(S(=O)(=O)c3ccc4ccccc4c3)CC2)n1 | -11% | 31% | -11 | -2% | -9% | -13% | / | /
O=c1[nH]c(=O)n(C2CC(O)C(CO)O2)cc1Br (configuration not stated) | 79µM* | -12% | -2 | / | -1% | / | 13µM* | 28µM*
Nc1ccc(S(=O)(=O)c2cc(O)c3ccccc3c2O)cc1 | 45µM* | 13µM* | -78* | / | 2.7µM* | / | 13µM* | 32µM*
CCCn1c(SCC(=O)c2cc(OC)ccc2OC)nnc1C(C)C | 79µM* | 27% | -15 | 50µM* | ? | 14% | 16µM* | 16µM*
O=C1NC(=O)/C(=C\c2ccc(Sc3ccc(Cl)cc3)o2)N1 | -36% | 4% | ? | -40%[59 µM] | ? | -33% | / | /
CC1C=CCC2C(=O)N(c3cccc(C(=O)NCc4ccccc4)c3)C(=O)C12 (configuration not stated) | -28% | 20% | -14 | 28µM* | -8% | -24% | ? | ?
NC(=O)c1ccsc1NC(=O)COC(=O)Cc1ccccc1Cl | -22% | 26% | -24 | 24%[12.7 µM] | 2% | 7% | / | /
CCOC(=O)C(=Cc1cc(=O)c(OC)co1)C(=O)OCC | 5% | ? | -2 | 10µM* | 24µM* | -3% | 28µM* | ?
SMILES | JMJD2A Tudor | HP1b chromo inh | PI5P4Ka inh | G9a block | PLK1 PBD inh | BAZ2B block | TbPYK confirm | TbPYK orthogonal
COc1ccc(C(=O)NCc2ccccc2OC)cc1 | 1% | 29% | / | -7%[59 µM] | -3% | -3% | / | /
O=C(CCCCn1c(=S)[nH]c2ccsc2c1=O)NCc1ccc2c(c1)OCO2 | -33% | 17% | -30 | 10µM* | -27% | ? | 0.35µM* | 1.1µM*
Cc1cccc(Oc2nc3c(C)cccn3c(=O)c2/C=C(\C#N)c2nc3ccccc3s2)c1 | -9% | 20% | / | -29%[59 µM] | / | 8%[57.1 µM] | / | /
CC(C#Cc1ccc2c(c1)COc1c3ccccc3nn1-2)OC(C)(C)C (configuration not stated) | -7% | 34% | -1 | 9%[2.33 µM] | 8% | 9% | / | /
Cc1ccc(/C=C/C(=O)NCCc2ccccc2)o1 | 28µM* | ? | -60* | 8.9µM* | 27µM* | ? | ? | ?
CCCCSCCCNC(=O)c1cc(-c2cccnc2)nc2ccc(S(=O)(=O)N3CCC(C)CC3)cc12 | -8% | 26% | / | -4%[59 µM] | / | -1% | / | /
O=C(N/N=C/c1ccc(N2CCOCC2)o1)c1cccc(C(F)(F)F)c1 | ? | -2% | / | 8.9µM* | -8% | 1% | ? | 35µM*
Cc1c(NC(=O)C(C)OC(=O)CCOc2ccccc2)c(=O)n(-c2ccccc2)n1C (configuration not stated) | -1% | 24% | 3 | ? | -7% | 0% | / | /
Cc1cccc(NC(=S)N/N=C2\CC(C)(C)Oc3ccc(O)cc32)c1 | ? | -2% | 7 | 19%[59 µM] | 12% | -12% | / | /
CCN(CC)S(=O)(=O)c1ccc(N=NC2=C(O)CCCC2=O)cc1 | -14% | 17% | 0 | ? | -3% | -5% | / | /
CCC1Oc2ccc(C)cc2N(CC(=O)N(Cc2ccc(C)o2)C2CCCC2)C1=O (configuration not stated) | -32% | 4% | -9 | ? | ? | 4% | 16µM* | 16µM*
COc1ccc(N=CC2=C(O)c3ccccc3C2=O)c(OC)c1 | -25% | -17% | -13 | ? | -6% | ? | / | /
Cc1ccc(CCNC(=O)CCCn2c(=O)c3ccccc3n(Cc3ccccc3C)c2=O)cc1 | 1% | 43% | / | 4%[59 µM] | / | -6% | / | /
COc1cc(NC(=O)C2CCCN(S(=O)(=O)c3ccc4c(c3)oc(=O)n4C)C2)c(C(=O)O)cc1OC (configuration not stated) | -7% | 50% | / | -2%[59 µM] | / | -3% | / | /
CCc1ccc(NC(=O)CCCc2nnc3n(CC(C)C)c(=O)c4sccc4n23)cc1 | -19% | 12% | / | -3%[59 µM] | / | -16% | / | /
O=C(Nc1cccc(Cl)c1)c1cccnn1 | -11% | 37%[57 µM] | 7 | 19% | ? | 2% | / | /
CCOC(=O)c1ccc(N2CSC3=C(C#N)C(c4cccs4)CC(=O)N3C2)cc1 (configuration not stated) | 28µM* | ? | -70* | 5.6µM* | -22% | 45µM* | ? | ?

Source: PubChem BioAssay
